Assay results: PubChem BioAssay
Activity calls are given as the source filed them. Unless noted, the rule behind the calls is not given here.

Tests used:
[1] = HepG2 liver cancer cell viability effects, profiling panel, resazurin fluorescence, 24 h, PK04 Diversity Set (AID 1172); conditions: higher = more signal; note: test concentration not given here
[2] = basal S. cerevisiae growth modulation, no modifier, primary screen, OD600, strain BY4716, 24 h, basal condition (AID 1173); conditions: OD600, 24 h, higher = more signal, called active from +8 up or from −8 down
[3] = MM1S myeloma cell viability, profiling panel, resazurin fluorescence, basal, 24 h, PK04 Diversity Set (AID 1174); conditions: higher = more signal, called active from +8 up or from −8 down;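 note: MM1S multiple myeloma cell line; test concentration not given here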
[4] = target: Dihydroorotate dehydrogenase (quinone), mitochondrial (Plasmodium falciparum (isolate 3D7)) (UniProt Q08210); assay: PfDHODH enzyme inhibitors, primary screen, biochemical, C-terminal His tag, absorbance 600 nm (AID 1175); conditions: DCIP absorbance 600 nm, higher = more signal, called active from +8 up or from −8 down;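 note: recombinant parasite enzyme with a five histidine tag at its C terminus; test concentration not given here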
[5] = P. aeruginosa biofilm formation inhibitors, primary screen, strain PAO1, LB-PBS medium, absorbance 600 nm (AID 1176); note: test concentration not given here; conditions: P. aeruginosa PAO1 growth/biofilm, A600, 12 h; higher = more signal
[6] = S. cerevisiae RM11-1a growth modifiers, primary screen, strain RM11-1a, OD600, basal, 24 h (AID 1177); conditions: OD600, 24 h, higher = more signal, called active from +8 up or from −8 down;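 note: cultures grown under basal conditions with no added stressor; test concentration not given here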
[7] = E. coli acrAB mutant growth effects, primary screen, E. coli filamentation inducers, strain DRC39, OD650, 24 h (AID 1178); conditions: higher = more signal, called active from +8 up or from −8 down;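 note: growth measured as culture turbidity by optical density at 650 nm; test concentration not given here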
[8] = E. coli acrAB mutant growth effects, primary screen, E. coli filamentation inducers, strain DRC39, OD650, 48 h (AID 1179);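 note: screen aims at cell division blockers that make cells filament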; conditions: E. coli DRC39 delta-acrAB growth, higher = more signal, called active from +8 up or from −8 down
[9] = RPMI8226 myeloma cell viability, profiling panel, resazurin fluorescence, basal, 24 h, PK04 Diversity Set (AID 1180); conditions: higher = more signal;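 note: RPMI8826 multiple myeloma cell line at 5000 cells per well; test concentration not given here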
[10] = target: E3 ubiquitin-protein ligase XIAP (Homo sapiens) (UniProt P98170); assay: XIAP binders, primary screen, biophysical, small-molecule microarray, fluorescence 635 nm (AID 1181); conditions: small-molecule microarray binding, higher = more signal;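 note: score merges 667 nm emission and signal to noise over triplicate slides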
Sequence of E3 ubiquitin-protein ligase XIAP (Homo sapiens) (P98170 whole entry, looked up): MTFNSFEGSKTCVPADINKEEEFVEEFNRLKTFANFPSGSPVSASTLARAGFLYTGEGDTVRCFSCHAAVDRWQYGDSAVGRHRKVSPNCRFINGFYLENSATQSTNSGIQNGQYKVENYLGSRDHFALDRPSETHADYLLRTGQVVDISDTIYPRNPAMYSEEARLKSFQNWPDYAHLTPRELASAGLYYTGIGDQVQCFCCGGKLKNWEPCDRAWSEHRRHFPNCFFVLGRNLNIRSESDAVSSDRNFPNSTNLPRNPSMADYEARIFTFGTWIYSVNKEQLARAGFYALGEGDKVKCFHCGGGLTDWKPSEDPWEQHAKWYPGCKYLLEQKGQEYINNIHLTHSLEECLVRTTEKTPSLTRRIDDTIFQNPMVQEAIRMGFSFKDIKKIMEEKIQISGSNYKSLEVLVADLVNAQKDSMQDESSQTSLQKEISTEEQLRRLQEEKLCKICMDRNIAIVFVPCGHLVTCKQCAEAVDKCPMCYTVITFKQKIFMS

Sequence of Dihydroorotate dehydrogenase (quinone), mitochondrial (Plasmodium falciparum (isolate 3D7)) (Q08210 whole entry, looked up): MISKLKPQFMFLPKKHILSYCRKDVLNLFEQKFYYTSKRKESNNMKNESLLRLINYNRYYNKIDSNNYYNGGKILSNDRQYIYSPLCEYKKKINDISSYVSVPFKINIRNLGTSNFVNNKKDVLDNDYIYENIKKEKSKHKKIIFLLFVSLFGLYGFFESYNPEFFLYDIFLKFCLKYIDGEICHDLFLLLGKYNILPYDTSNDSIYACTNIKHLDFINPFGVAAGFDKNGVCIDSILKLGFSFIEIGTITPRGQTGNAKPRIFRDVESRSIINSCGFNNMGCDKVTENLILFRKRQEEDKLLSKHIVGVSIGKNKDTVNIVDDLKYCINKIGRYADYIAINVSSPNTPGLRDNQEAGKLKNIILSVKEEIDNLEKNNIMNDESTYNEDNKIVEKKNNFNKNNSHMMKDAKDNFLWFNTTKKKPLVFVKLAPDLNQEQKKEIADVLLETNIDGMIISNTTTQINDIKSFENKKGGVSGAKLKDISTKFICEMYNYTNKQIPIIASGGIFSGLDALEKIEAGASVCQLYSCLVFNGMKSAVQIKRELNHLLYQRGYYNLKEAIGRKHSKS

| SMILES | z-score [1] | z-score [2] | z-score [3] | composite z-score [4] | z-score [5] | z-score [6] | z-score [7] | z-score [8] | z-score [9] | composite z-score [10] |
| --- | --- | --- | --- | --- | --- | --- | --- | --- | --- | --- |
| C=CCC(OC(C)=O)[C@@H]1[C@@H](N(Cc2cccc3ccccc23)C(=O)c2ccc(-c3ccccc3)cc2)c2cc(OCCCO)ccc2N1C(=O)c1ccc2ccccc2n1 (stereo not given in full) | -0.0049 | 0.493 (inactive) | 0.623 (inactive) | -0.318 (inactive) | 0.35 (inactive) | -0.634 (inactive) | -0.267 (inactive) | -0.174 (inactive) | 0.485 | -0.0102 |
| [N-]=[N+]=NCc1ccccc1C[C@]1(C(=O)N2CCCCC2)N=C(c2ccc(OCCCO)cc2)O[C@H]1c1ccccc1 | 0.116 | 1.71 (inactive) | -2.13 (inactive) | 0.939 (inactive) | -0.372 (inactive) | 2.8 (inactive) | 0.914 (inactive) | 1.23 (inactive) | -5.14 | 0.17 |
| CCCCN1CC=CC23O[C@@H]4C=CCOC(=O)[C@@H]4[C@H]2C(=O)N(CCO)[C@@H]3C1=O (stereo not given in full) | -0.394 | 1.31 (inactive) | -0.202 (inactive) | -0.161 (inactive) | -0.208 (inactive) | -0.322 (inactive) | 0.233 (inactive) | 0.109 (inactive) | -0.236 | -0.239 |
| C=CCC(OC(C)=O)[C@@H]1[C@@H](N(Cc2cc3ccccc3o2)C(=O)Cc2ccc(OC)cc2)c2cc(OCCCO)ccc2N1C(=O)Cc1ccc(OC)cc1 (stereo not given in full) | -1.28 | -1.01 (inactive) | -0.0297 (inactive) | 0.707 (inactive) | 0.198 (inactive) | -0.133 (inactive) | -0.184 (inactive) | -0.578 (inactive) | -0.561 | 0.0345 |
| C=CCC(OC(C)=O)[C@@H]1[C@@H](N(Cc2ccc(-c3cccc(C(F)(F)F)c3)o2)C(=O)c2cccc3ccccc23)c2cc(OCCCO)ccc2N1C(=O)c1ccc2ccccc2c1 (stereo not given in full) | -0.0598 | -0.988 (inactive) | -0.416 (inactive) | -0.0361 (inactive) | -0.464 (inactive) | 0.204 (inactive) | 0.807 (inactive) | 0.489 (inactive) | -0.311 | -0.04 |
| CO[C@H]1O[C@H](CO)[C@@H](OC(=O)Nc2ccc3c(c2)OCO3)[C@@H]2OC(=O)[C@@H](Cc3ccccc3)C/C=C/C[C@H](Cc3ccccc3)C(=O)O[C@@H]12 | -1.37 | 0.904 (inactive) | -2.59 (inactive) | -0.675 (inactive) | 0.509 (inactive) | 2.14 (inactive) | 0.307 (inactive) | 0.312 (inactive) | -1.38 | 0.785 |
| C[N+](C)(C)CCCCCCNC(=O)[C@H]1C[C@H]2C(=O)NCC(=O)N2[C@H]1c1cccc(OCCO)c1 | 0.547 | -0.316 (inactive) | -0.0342 (inactive) | -0.97 (inactive) | -0.0743 (inactive) | 0.254 (inactive) | -0.129 (inactive) | -0.285 (inactive) | -0.252 | 0.0402 |
| O=C1NC(=O)C2C1C=CC(C(O)c1ccc(F)cc1)N2Nc1ccccn1 (stereo not given) | -1.78 | 0.272 (inactive) | -1.28 (inactive) | 0.791 (inactive) | 1.77 (inactive) | 0.624 (inactive) | -0.684 (inactive) | -0.69 (inactive) | -1.64 | 0.172 |
| O=C1N(Cc2ccccc2)c2ccccc2[C@H]2OC(c3ccc(OCCCO)cc3)=N[C@@]12Cc1ccccc1 | -1.46 | -0.084 (inactive) | -3.4 (inactive) | 0.983 (inactive) | 0.565 (inactive) | 2.15 (inactive) | 0.383 (inactive) | -0.362 (inactive) | -3.36 | 0.0297 |
| CCCC[C@@H](O)C1=C(COC)Cn2c(=O)n(-c3ccccc3)c(=O)n2[C@H]1CO | -0.603 | -1.86 (inactive) | -0.0278 (inactive) | -1.45 (inactive) | -0.131 (inactive) | -2.03 (inactive) | 1.15 (inactive) | 1.06 (inactive) | -0.0456 | -0.189 |
| NC(=O)[C@@]1(CCS(=O)(=O)c2ccccc2)COC(c2ccc(OCCCO)cc2)=N1 | -0.285 | 0.511 (inactive) | -1.34 (inactive) | -0.809 (inactive) | -0.304 (inactive) | 0.0637 (inactive) | -0.223 (inactive) | 0.491 (inactive) | -0.318 | 0.291 |
| C[C@H]1C2[C@H](Cc3ccccc3)NC(=O)[C@]23C(=O)NCC(=O)N2CCC[C@H]2C(=O)NC/C=C\C/C=C/C3[C@@H]2O[C@]12C (stereo not given in full) | 0.825 | -1.82 (inactive) | 0.741 (inactive) | -0.173 (inactive) | -0.14 (inactive) | -0.939 (inactive) | 1.02 (inactive) | 0.741 (inactive) | 1.05 | -0.258 |
